Assay [1] is described as follows: Nuclear factor erythroid 2-related factor 2/antioxidant responsive element (Nrf2/ARE) small molecule agonists: qHTS cell viability counter screen in human keratinocytes (AID 1919968; active = well fitted curve in the direction sought with a large enough effect in the repeat runs; an effect the other way counts as inactive or inconclusive; note: nearly all actives have a fitted effect of over 55% in size; note: potency is the fitted concentration of half-maximal effect). Put shortly: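 KeratinoSens HaCaT cells, 1,500/well, preincubated 5 h, then exposed to compounds in DMSO for 23 h at 37 C/5% CO2. Viability read as CellTiter-Fluor fluorescence after 1 h, in the same wells as the ARE-luciferase read.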

Assay [2] can be described thus: Nuclear factor erythroid 2-related factor 2/antioxidant responsive element (Nrf2/ARE) small molecule agonists: luciferase reporter gene qHTS assay in human keratinocytes (AID 1919969). Note: nearly all actives have a fitted effect of over 35% in size. Background: Reporter assays use an easily measured gene product as a stand-in for the process of interest.
In assay [3] the target is Gonadotropin-releasing hormone receptor (Homo sapiens) (UniProt P30968). The experiment in a line: Human gonadotropin-releasing hormone receptor (GnRHR) small molecule agonists, calcium flux assay in GnRHR-HEK293 cells (AID 1920063). Note: nearly all actives have a fitted effect of over 35% in size. Put shortly:
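HEK293 cells stably expressing human GnRHR were dye-loaded for 1 h at 37 C. Compound was added in agonist mode and fluorescence (Ex/Em 480/540) recorded kinetically for 3 min. Fifteen concentrations, triplicates.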

Assay [4] in a line: G protein-coupled receptor (GPCR) small molecule agonists, calcium flux assay: HEK293 wild type cell line counter screen (AID 1920065). Put shortly: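 Wild-type HEK293 cells plated 18 h, loaded with calcium dye 1 h at 37 C, then compounds added in agonist mode (ATP as positive control). Kinetic fluorescence Ex/Em 480/540 recorded 3 min at 1 sec intervals; 15 concentrations, triplicate.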
A general note: A change in cytosolic calcium serves as a functional read-out for many receptors and channels.

Assay [5] in a line: p53 small molecule agonists, cell-based qHTS assay with rat liver microsomes (AID 1963578). The method, boiled down: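 Quantitative HTS of the Tox21 10K library: p53RE-bla cells, rat liver microsomes plus NADPH at 0.5 mg/mL final each, 16 h at 37 C, beta-lactamase fluorescence detection.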
In general terms: Quantitative high-throughput screening tests each substance at several concentrations.

Assay [6] in a line: p53 small molecule agonists, cell-based qHTS assay with human liver microsomes: qHTS cell viability counter screen (AID 1963579). Note: nearly all actives have a fitted effect of over 45% in size. Put shortly:
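Viability of p53RE-bla cells is measured as CellTiter-Glo luminescence following a 16 h, 37 C incubation with compound, liver microsomes from human donors and NADPH.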

Assay [7] is described as follows: p53 small molecule agonists, cell-based qHTS assay with rat liver microsomes: qHTS cell viability counter screen (AID 1963580). Note: nearly all actives have a fitted effect of over 45% in size. The method, boiled down:
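In HCT-116 cells carrying a p53 response element-bla reporter, compounds were metabolically activated in situ by rat liver microsomes with NADPH over 16 h. Cell ATP content then served as the cytotoxicity measure.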

Assay [8] is described as follows: p53 small molecule agonists, cell-based qHTS assay: qHTS cell viability counter screen (AID 1963581). Note: nearly all actives have a fitted effect of over 45% in size. The method, boiled down: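 p53RE-bla HCT-116 cells, compounds added 5 h after plating and incubated 16 h at 37 C. Cytotoxicity measured in the same wells as intracellular ATP by CellTiter-Glo luminescence after 30 min at room temperature.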
Assay [9] can be described thus: p53 small molecule agonists, cell-based qHTS assay (AID 1963582; active = well fitted activation curve with a large enough effect in the signal ratio in the repeat runs, not every such curve was filed as active; the % refers to the signal ratio). The method, boiled down:
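p53RE-bla reporter cells, compounds added in DMSO after 5 h plating, incubated 16 h at 37 C. Beta-lactamase read via 2 h room-temperature LiveBLAzer B/G FRET substrate, fluorescence intensity.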

In assay [10] the target is 5-hydroxytryptamine receptor 2A (Homo sapiens) (UniProt P28223). The assay can be described thus: 5-hydroxytryptamine receptor 2A (HTR2A) small molecule antagonists, cell-based qHTS assay (AID 1963586). Note: nearly all actives have a fitted effect of over 45% in size. Put shortly: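 Antagonist-mode intracellular calcium assay: DOI (4 nM) added after 5 min compound pre-incubation at room temperature to dye-loaded HTR2A-CHO cells. Fluorescence followed for 3 min, sampled every second.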
5-hydroxytryptamine receptor 2A (Homo sapiens), sequence (P28223 whole entry, looked up): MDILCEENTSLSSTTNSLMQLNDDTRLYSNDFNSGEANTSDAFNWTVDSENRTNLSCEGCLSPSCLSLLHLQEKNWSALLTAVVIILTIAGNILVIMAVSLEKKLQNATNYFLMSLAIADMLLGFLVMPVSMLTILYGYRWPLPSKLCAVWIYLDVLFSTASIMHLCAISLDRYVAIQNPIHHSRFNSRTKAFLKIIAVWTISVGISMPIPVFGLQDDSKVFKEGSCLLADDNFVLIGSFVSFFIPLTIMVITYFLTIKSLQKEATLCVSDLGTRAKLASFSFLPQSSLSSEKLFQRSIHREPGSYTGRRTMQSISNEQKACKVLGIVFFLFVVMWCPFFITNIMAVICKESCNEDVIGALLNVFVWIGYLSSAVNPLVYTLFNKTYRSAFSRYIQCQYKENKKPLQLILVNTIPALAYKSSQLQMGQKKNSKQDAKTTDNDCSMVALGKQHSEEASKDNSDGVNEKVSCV

For assay [11] the target is unchanged. The assay can be described thus: 5-hydroxytryptamine receptor 2A (HTR2A) small molecule agonists, cell-based qHTS assay (AID 1963587). Note: nearly all actives have a fitted effect of over 30% in size. Put shortly:
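HTR2A-CHO cells, plated 18 h at 37 C/5% CO2, dye-loaded 1 h at 37 C; compounds in DMSO added by pin tool (agonist mode). Intracellular calcium flux read as kinetic fluorescence on FDSS over 2 min at 1 s intervals.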

Assay [12] addresses Muscarinic acetylcholine receptor M1 (Homo sapiens) (UniProt P11229). The assay can be described thus: Cholinergic receptor muscarinic 1 (CHRM1) small molecule antagonists, cell-based qHTS assay (AID 1963588). Note: nearly all actives have a fitted effect of over 40% in size. The method, boiled down: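 CHRM1-CHO calcium-flux assay, antagonist mode. Cells were seeded 18 h, dye-loaded 1 h at 37 C and given compound for 5 min at RT, then acetylcholine was added at 50nM. FDSS fluorescence was read 3 min; 15 concentrations, three runs.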

For assay [13] the target is unchanged. The assay can be described thus: Cholinergic receptor muscarinic 1 (CHRM1) small molecule agonists, cell-based qHTS assay (AID 1963589). Note: nearly all actives have a fitted effect of over 35% in size. Note: potency is the fitted concentration of half-maximal effect. Put shortly: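 CHO cells stably expressing human CHRM1 were loaded with calcium dye for 1 h at 37 C, then compound was added in agonist mode. Intracellular calcium fluorescence was followed kinetically at 1 s intervals. Fifteen concentrations were tested in three independent runs.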

Assay [14] is described as follows: cAMP Responsive Elements (CRE) small molecule agonists, cell-based qHTS assay (AID 1963590). Put shortly: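 CRE-bla HEK 293T cells, 2,000/well in DMEM with 10% dialyzed FBS and 25 mM HEPES, pre-incubated 18 h at 37 C, then exposed to compound 3 h at 37 C. Beta-lactamase reporter read with LiveBLAzer B/G FRET substrate after 2 h at room temperature.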
A short description of assay [15]: cAMP Responsive Elements (CRE) small molecule antagonists, cell-based qHTS assay (AID 1963591; active = well fitted inhibition curve with a large enough effect in the signal ratio in the repeat runs, not every such curve was filed as active; the % refers to the signal ratio). Put shortly: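 CRE-bla HEK293T cells plated 18 h, then given compound plus NKH477 at 0.25 uM final for 3 h at 37C. Beta-lactamase reporter read with LiveBLAzer B/G FRET substrate after 2 h at room temperature.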
For assay [16], the target named is Beta-2 adrenergic receptor (Homo sapiens) (UniProt P07550). The assay can be described thus: Adrenergic beta2 receptor (ADRB2) small molecule antagonists, cell-based qHTS assay (AID 1963592). Note: series mostly up to about 92 µM; nearly all actives have a fitted effect of over 50% in size. The method, boiled down:
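Cells (CHO, stable ADRB2 overexpression) incubated 18-20hr at 37C; compounds added from DMSO; agonist mix (1nM isoproterenol, 100uM IBMX, 25uM Ro-20-1724) added; 0.5hr RT; d2-cAMP and anti-cAMP-cryptate added; 1hr RT; 665/615 nm read.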

Assay [17] shares this target. The assay can be described thus: Adrenergic beta2 receptor (ADRB2) small molecule agonists, cell-based qHTS assay (AID 1963593).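 Note: CHO cells stably overexpressing human ADRB2.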 Put shortly:
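CHO cells stably over-expressing ADRB2 were plated overnight at 37C, then dosed with compounds plus a stimulation mix containing 100uM IBMX and 25uM Ro-20-1724 for 0.5hr at room temperature. cAMP was measured by HTRF competition, 1hr.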

Assay [18] concerns the target D(2) dopamine receptor (Homo sapiens) (UniProt P14416). The experiment in a line: Dopamine D2 receptor (DRD2) small molecule agonists, cell-based qHTS assay (AID 1963594). Note: nearly all actives have a fitted effect of over 35% in size. Note: potency is the fitted concentration of half-maximal effect. The method, boiled down:
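HEK293 cells stably expressing DRD2 were cultured 24 h at 37 C, then given Ro20-1724 (0.1 mM final) and compounds for 10 min at room temperature. NKH477 (200nM) was then added for 30 min. cAMP was read by HTRF.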

The target is the same in assay [19]. The assay can be described thus: Dopamine D2 receptor (DRD2) small molecule antagonists, cell-based qHTS assay (AID 1963595; active = well fitted inhibition curve with a large enough effect in the signal ratio in the repeat runs, with a control signal flat; the % refers to the signal ratio). Put shortly:
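Readout: HTRF cAMP, cAMP-d2 competing with cellular cAMP for anti-cAMP cryptate, read after 1 h. Cells: DRD2-HEK293. Conditions: 0.1 mM Ro20-1724, 12 nM quinpirole, 200 nM NKH477, 30 min RT.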

Assay [20] has as its target KiSS-1 receptor (Homo sapiens) (UniProt Q969F8). The assay can be described thus: Human kisspeptin (KISS1R) small molecule agonists, calcium flux assay in KISS1R-HEK293 cells (AID 1920064; active = well fitted curve in the direction sought with a large enough effect in the repeat runs; an effect the other way counts as inactive or inconclusive). Put shortly:
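HEK293 cells stably expressing human KISS1R were loaded with calcium dye for 1 h at 37 C, then given compound; fluorescence (Ex/Em 480/540) was read kinetically for 3 min. Fifteen concentrations, triplicate.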

This is an account of results in PubChem BioAssay (Tox21).

Each structure is given as a SMILES string. Inconclusive results are not listed. Active and inactive are the calls of the source. Unless noted, calls come from the whole dose curve. Square brackets hold non-standard residues; d marks the D form. Peptide text beside a SMILES is read from it. pGlu = O=C1CC[C@@H](C(=O)O)N1

Beta-2 adrenergic receptor (Homo sapiens), sequence (P07550 whole entry, looked up): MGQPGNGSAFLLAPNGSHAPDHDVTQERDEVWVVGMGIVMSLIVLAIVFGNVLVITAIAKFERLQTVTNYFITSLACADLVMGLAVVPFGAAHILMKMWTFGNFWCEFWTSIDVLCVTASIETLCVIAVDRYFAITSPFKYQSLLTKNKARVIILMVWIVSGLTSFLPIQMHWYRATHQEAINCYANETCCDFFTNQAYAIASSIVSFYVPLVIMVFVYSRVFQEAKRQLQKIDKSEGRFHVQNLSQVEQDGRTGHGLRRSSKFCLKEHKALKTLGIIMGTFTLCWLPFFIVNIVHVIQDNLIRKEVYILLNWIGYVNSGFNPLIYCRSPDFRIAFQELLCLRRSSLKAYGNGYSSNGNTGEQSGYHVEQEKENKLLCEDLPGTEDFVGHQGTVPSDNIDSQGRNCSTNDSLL
Gonadotropin-releasing hormone receptor (Homo sapiens), sequence (P30968 whole entry, looked up): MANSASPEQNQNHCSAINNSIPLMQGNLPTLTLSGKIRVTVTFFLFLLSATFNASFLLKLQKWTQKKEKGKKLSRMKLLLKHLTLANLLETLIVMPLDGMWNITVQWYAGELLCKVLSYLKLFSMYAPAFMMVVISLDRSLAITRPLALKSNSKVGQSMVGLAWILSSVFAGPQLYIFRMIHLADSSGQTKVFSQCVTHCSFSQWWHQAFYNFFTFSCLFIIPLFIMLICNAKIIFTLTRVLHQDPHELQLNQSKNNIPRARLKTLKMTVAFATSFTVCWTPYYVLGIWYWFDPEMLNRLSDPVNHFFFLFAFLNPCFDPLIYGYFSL
D(2) dopamine receptor (Homo sapiens), sequence (P14416 whole entry, looked up): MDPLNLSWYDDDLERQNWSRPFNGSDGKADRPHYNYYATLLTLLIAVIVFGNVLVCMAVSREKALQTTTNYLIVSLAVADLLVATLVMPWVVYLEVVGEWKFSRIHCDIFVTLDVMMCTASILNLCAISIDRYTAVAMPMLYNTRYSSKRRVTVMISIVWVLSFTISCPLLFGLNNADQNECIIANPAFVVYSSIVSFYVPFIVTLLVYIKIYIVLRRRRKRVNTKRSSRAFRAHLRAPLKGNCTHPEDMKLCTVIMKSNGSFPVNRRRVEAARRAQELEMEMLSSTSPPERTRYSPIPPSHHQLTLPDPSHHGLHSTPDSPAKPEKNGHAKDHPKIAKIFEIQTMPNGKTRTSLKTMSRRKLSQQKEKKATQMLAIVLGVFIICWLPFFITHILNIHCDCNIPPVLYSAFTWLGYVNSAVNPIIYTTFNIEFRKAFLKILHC
Muscarinic acetylcholine receptor M1 (Homo sapiens), sequence (P11229 whole entry, looked up): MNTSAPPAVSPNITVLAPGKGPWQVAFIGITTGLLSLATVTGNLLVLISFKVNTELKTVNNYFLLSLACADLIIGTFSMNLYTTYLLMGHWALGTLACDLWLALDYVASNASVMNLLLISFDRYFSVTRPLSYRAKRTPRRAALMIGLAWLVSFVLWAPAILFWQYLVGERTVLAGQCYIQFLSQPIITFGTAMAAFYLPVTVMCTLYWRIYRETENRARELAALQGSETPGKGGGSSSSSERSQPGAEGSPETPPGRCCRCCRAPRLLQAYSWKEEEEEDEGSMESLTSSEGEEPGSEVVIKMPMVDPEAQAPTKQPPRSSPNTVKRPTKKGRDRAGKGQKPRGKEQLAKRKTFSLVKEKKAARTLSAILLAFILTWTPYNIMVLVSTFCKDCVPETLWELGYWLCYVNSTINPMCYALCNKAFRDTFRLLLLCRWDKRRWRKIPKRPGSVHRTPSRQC
KiSS-1 receptor (Homo sapiens), sequence (Q969F8 whole entry, looked up): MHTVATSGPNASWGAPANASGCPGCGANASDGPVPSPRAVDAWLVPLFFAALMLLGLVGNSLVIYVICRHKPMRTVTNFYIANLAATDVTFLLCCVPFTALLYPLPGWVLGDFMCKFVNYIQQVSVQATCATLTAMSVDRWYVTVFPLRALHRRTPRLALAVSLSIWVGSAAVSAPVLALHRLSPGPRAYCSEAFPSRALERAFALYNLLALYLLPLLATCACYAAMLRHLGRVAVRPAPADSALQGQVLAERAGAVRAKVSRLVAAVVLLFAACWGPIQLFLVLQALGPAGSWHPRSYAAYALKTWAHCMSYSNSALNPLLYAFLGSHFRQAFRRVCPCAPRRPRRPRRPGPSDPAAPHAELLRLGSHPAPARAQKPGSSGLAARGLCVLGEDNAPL

With `Cc1c(NC(=O)c2cccnc2)c(=O)n(-c2ccccc2)n1C`, the Potency result in assay [1], in assay [2], in [3], in [4], in [5] and in assay [6] was “inactive” in each case. The Potency entry in [7], in assay [8], in [9], in assay [10], in assay [11] and in assay [12] was “inactive” throughout. Also, the Potency result in assay [13], in [14], in assay [15], in assay [16], in assay [17] and in assay [18] was “inactive” each time. The Potency entry in assay [19] was “inactive”.
Turning to `CC(C)Nc1ccc(NC(C)C)c2c1C(=O)c1ccccc1C2=O`, the Potency result in assay [1], in assay [2], in assay [3], in [4], in [5] and in assay [6] was “inactive” throughout. Besides, the Potency entry in assay [7], in [11], in [12], in assay [13], in assay [15] and in assay [16] was “inactive” in each case. For the same compound, the Potency entry in assay [17] and in assay [19] was “inactive” in each case.
Take `C=C(C)CS(=O)(=O)O`: the Potency entry in assay [1], in assay [2], in [3], in assay [4], in [6] and in assay [7] was “inactive” throughout. Moreover, the Potency result in assay [8], in assay [10], in assay [11], in assay [12], in assay [13] and in assay [14] was “inactive” in each case. For the same compound, the Potency entry in [15], in assay [16], in assay [18] and in assay [19] was “inactive” in each case.
Turning to `CS(=O)(=O)CCNCc1ccc(-c2ccc3ncnc(Nc4ccc(OCc5cccc(F)c5)c(Cl)c4)c3c2)o1`, the Potency in assay [1] is 29.8 µM (active); in [13], 0.012 µM (active). Also, the Potency result in assay [2], in [3], in assay [4], in assay [6], in assay [7] and in [8] was “inactive” each time. Also, the Potency entry in assay [10], in assay [11], in [12], in assay [16] and in assay [19] was “inactive” each time.
For the compound `CCNC(=O)[C@@H]1CCCN1C(=O)[C@H](CCCN=C(N)N)NC(=O)[C@H](CC(C)C)NC(=O)CNC(=O)[C@H](Cc1ccc(O)cc1)NC(=O)[C@H](CO)NC(=O)[C@H](Cc1c[nH]c2ccccc12)NC(=O)[C@H](Cc1cnc[nH]1)NC(=O)[C@@H]1CCC(=O)N1` ([pGlu]HWSYGLRP-NHEt), the Potency result in [1], in assay [2], in [20], in assay [4], in assay [5] and in [6] was “inactive” in each case. Further, the Potency result in assay [7], in assay [8], in [9], in assay [14], in assay [15] and in assay [16] was “inactive” each time. The Potency entry in assay [18] and in [19] was “inactive” in each case.
For `O=C1NCCN1CCN1CCC(c2cn(-c3ccc(F)cc3)c3ccc(Cl)cc23)CC1`, the Potency in assay [1] was 11.9 µM (active). Besides, the Potency entry in assay [2], in assay [3], in assay [4], in assay [7], in assay [11] and in assay [16] was “inactive” each time. Moreover, in [18], the Potency result was “inactive”.
On to `CC[C@H](C)C(=O)O[C@H]1C[C@H](O)C=C2C=C[C@H](C)[C@H](CC[C@@H](O)C[C@@H](O)CC(=O)O)[C@H]21`, for which the Potency entry in [1], in assay [2], in assay [3], in assay [4], in assay [6] and in assay [7] was “inactive” in each case. Also, the Potency entry in assay [8], in [14], in assay [16] and in assay [19] was “inactive” throughout. Also, the Potency in assay [18] is 61.1 µM (active).
For the compound `c1ccccc1`, the Potency entry in assay [1], in assay [2], in [3], in assay [4], in [10] and in assay [11] was “inactive” in each case. The Potency entry in assay [12], in assay [13], in assay [14], in assay [15], in [16] and in assay [18] was “inactive” in each case. Further, the Potency entry in assay [19] was “inactive”.
